Source: PubChem BioAssay
In the library only some 3.3% were active in any assay of this set; here they are far more common.
Wnt act – Wnt/beta-catenin pathway activation; activation, % at 9.35 µM; hit rate 1.2% among 300,000; Wnt/beta-catenin reporter cell assay, activator, plate reader; in the data active = activation above about 30%, passing the limit was not always enough; inconclusive = no clear call, values can overlap the other calls;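 note: 0% = neutral control wells and 100% = positive control wells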
MITF TRPM1 HTS – MITF TRPM1 promoter activation in melanoma cells; hit rate 0.75% among 300,000; AID 588334; SK-MEL-5 TRPM1-promoter luciferase, 24 h; % of positive control, neutral wells = 0; activation, % at 12.5 µM;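 active = mean activation of at least 80% with every replicate also reaching 80%; inconclusive = mean reaches 80% but some replicate falls short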;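 note: 0% = neutral control wells and 100% = parthenolide positive control wells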
GAA850 FXN act – activators of GAA850 frataxin (FXN) promoter; hit rate 0.56% among 360,000; AID 540364; HEK293 lucGAA850 FXN promoter luciferase reporter, 24 h; percent of 10 µM SAHA response; activation, % at 6 µM;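 active = activation above the average of all compounds screened plus 3 SD, cutoff fixed separately per campaign, cut at about 7.5% in these data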;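 note: 0% = DMSO wells and 100% = 10 µM SAHA wells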
Statin myotox sup – suppression of simvastatin myotoxicity. C2C12 myotubes + simvastatin, ATP luminescence, 48 h; scaled: DMSO 0, geranylgeraniol control 100. rescue of ATP level, % at 7.49 µM. hit rate 0.78% among 330,000;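 active = mean ATP rescue above about 67%, or every replicate alone reaching that limit, limit read from the data, passing the limit was not always enough; inconclusive = no clear call, values can overlap the other calls; inactive = mean under the limit and some replicate under it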;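 note: myotubes were challenged with 10 µM simvastatin during compound exposure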
esBAF inh – inhibitors of esBAF chromatin remodeling in mouse ES cells; reporter increase, % at 12.5 µM; AID 602393; hit rate 2% among 350,000; Bmi1-luciferase knock-in reporter, 24 h; 100% = twice the neutral-well signal; in the data active = activation above about 40%; inconclusive = no clear call, values can overlap the other calls;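 note: 0% = median of the plate's neutral control wells and 100% = double that signal; a rise in the Bmi1 reporter signal indicates esBAF inhibition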
Ring1 derepress – esBAF inhibition confirmed by Ring1 de-repression; 550 tested, under 10 active; AID 743176; shares compounds with esBAF inh; fold change at 33 µM; mouse ESC E14, Ring1 mRNA RT-qPCR fold change;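 active = Ring1 gene expression raised more than 2-fold over untreated cells in both replicates at either tested dose; inconclusive = only one replicate above 2-fold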;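 note: Ring1 transcript normalised to actin housekeeping signal by TaqMan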
esBAF Fgf4 qPCR – represses Fgf4 in mouse ESCs, confirming esBAF inhibition. shares compounds with esBAF inh. mouse ESC E14, Fgf4 mRNA qPCR fold change; hits give low values. hit rate 4% among 550. Fgf4 expression fold change at 33 µM. AID 743177;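 active = Fgf4 expression under 0.8 fold of control in both repeat measurements at one or both tested doses; inconclusive = under 0.8 fold in just a single repeat measurement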;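 note: Fgf4 transcript normalised to actin in duplex TaqMan qPCR; cells exposed to compound for 24 h before lysis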
esBAF Bmi1 qPCR – de-represses Bmi1 in mouse ESCs, confirming esBAF inhibition. mouse ESE14 ES cells, Bmi1 mRNA qPCR fold; hits give high values. fold change at 33 µM. 550 tested, under 10 active. AID 743180. shares compounds with esBAF inh;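 active = Bmi1 expression fold change above 6 at either tested concentration, seen in replicate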;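 note: higher fold means more Bmi1 de-repression and stronger esBAF inhibition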
A549 tox SP – A549 cell cytotoxicity; cell viability change % (negative = cytotoxic), % at 25 µM, hits read low; AID 743188; shares compounds with esBAF inh; 550 tested, under 10 active; plate reader; call rule not given here
HepG2 tox SP – HepG2 cell cytotoxicity at single point. activity change, negative = inhibition, % at 25 µM. plate reader; hits give low values. hit rate 4% among 550. shares compounds with esBAF inh. AID 743189; in the data active = activity change below about -50%
HEK293 cytotox SP – kills or reduces viability of HEK293 cells; shares compounds with esBAF inh; HEK293 cytotoxicity, plate reader; activity change, negative = inhibition, % at 25 µM, hits read low; hit rate 3% among 550; in the data active = activity change below about -38%, passing the limit was not always enough
An asterisk follows results filed as active; ? = inconclusive; . = not tested or not shown.

SMILES | Wnt act | MITF TRPM1 HTS | GAA850 FXN act | Statin myotox sup | esBAF inh | Ring1 derepress | esBAF Fgf4 qPCR | esBAF Bmi1 qPCR | A549 tox SP | HepG2 tox SP | HEK293 cytotox SP
O=C(NC1CCCC1)[C@@H]1[C@@H](CO)[C@@H]2Cn3c(ccc(-c4cccnc4)c3=O)[C@H]1N2CC1CC1 | . | . | . | -24 | 0 | . | . | . | . | . | .
Cc1ccc(N=Nc2cc(C)ccc2O)c(C)c1 | 17 | 52 | 3 | 3 | 87* | 1.1 | ? | 1.7 | -8 | -50* | -14
Nc1sc(-c2ccccc2)cc1-c1n[nH]c(=S)n1C1CCCCC1 | -13 | . | -3 | . | . | . | . | . | . | . | .
O=C(CC(NC(=O)OCc1ccccc1)c1nn[nH]n1)OCc1ccccc1 (stereo not given) | 15 | . | 2 | 1 | 75* | 1.3 | 0.97 | 1.5 | -9 | -17 | -3
Clc1cccc2sc(N3CCCCC3)nc12 | . | . | 3 | -1 | 61* | 1.2 | 0.93 | 1.8 | -1 | -1 | -3
O=C(Nc1ccc(F)cc1F)NC1CCCCCCC1 | 14 | 65 | 2 | 10 | 63* | 1 | 0.83 | 1.8 | -7 | -51* | -16
NC(=O)c1cc(-c2csc(-c3cccnc3)n2)ccc1O | 10 | 36 | -1 | -21 | 26 | . | . | . | . | . | .
CCN1C(=O)C(=CC=CN(C)c2ccccc2)SC1=S | 7 | . | 3 | -8 | 84* | 1.1 | 0.93 | 1.5 | -19 | -8 | -10
C[C@H](O)C#Cc1cnc2c(c1)C(=O)N([C@H](C)CO)C[C@@H](C)[C@@H](CN(C)C(=O)c1ccncc1)O2 | . | . | . | 3 | 8 | . | . | . | . | . | .
O=C(C[C@H]1CC[C@@H](NC(=O)C2CC2)[C@@H](CO)O1)NCC1CC1 | . | . | . | 5 | -2 | . | . | . | . | . | .
COc1ccccc1NC(=O)Nc1ccc2c(c1)C(=O)N(C)C[C@H](OC)[C@H](C)CN(C)[C@H](C)CO2 | . | . | . | -13 | -2 | . | . | . | . | . | .
CCN(CC)c1ccc(NC(=O)c2cncc(Br)c2)cc1 | . | 58 | 0 | . | . | . | . | . | . | . | .
NNC(=O)c1nc2ccccc2s1 | -1 | . | 2 | -1 | 68* | 1.2 | 0.83 | 1.7 | -5 | -48 | -10
Cc1cc2nc(N3CCN(C(=O)c4cccs4)CC3)sc2cc1C | 19 | 118* | 4 | -17 | 62* | 1.1 | ? | 1.4 | -8 | 24 | -11
COc1cc(C=NN2CCCCC2)cc(OC)c1OC | 1 | . | -1 | 1 | -10 | . | . | . | . | . | .
O=C1N=C(N2CCCCC2)S/C1=C\c1ccccc1F | 9 | . | 5 | -3 | 57* | 1.4 | ? | 1.7 | 4 | -8 | -4
Cc1ccc(C)c(N2CCN(C(=O)CCc3nc(-c4cccc(Cl)c4)no3)CC2)c1 | 0 | 73 | 2 | 6 | 90* | 1.1 | 1.2 | 0.86 | 2 | -37 | 0
C[C@H]1CN([C@@H](C)CO)C(=O)c2cc(NC(=O)CCC(F)(F)F)ccc2O[C@@H]1CN(C)C(=O)Nc1cccc2ccccc12 | . | . | . | 9 | 2 | . | . | . | . | . | .
O=[N+]([O-])c1ccccc1/C=N/N1CCN(Cc2ccccc2)CC1 | 19 | 58 | 4 | 4 | ? | . | . | . | . | . | .
c1ccc(Nc2nc(-c3ccncc3)cs2)cc1 | . | 144* | 5 | -63 | 59* | 1.4 | 1.1 | 3.5 | -11 | 43 | -8
O=c1oc2ccc3ccccc3c2cc1-c1nc2ccccc2o1 | . | 8 | -1 | 12 | -3 | . | . | . | . | . | .
O=C(O)c1ccc2noc(-c3ccccc3)c2c1 | . | 53 | 5 | 6 | 82* | 1.1 | ? | 1.5 | 3 | 9 | 2
